# Screens deposited in PubChem BioAssay by The Scripps Research Institute Molecular Screening Center.
# The list is not random: actives were taken first. Their share in the collection is about 3.4%.
# GPR151 activ = activators of human GPR151, primary screen, cell-based, PathHunter beta-arrestin, luminescence | G-protein coupled receptor 151 (Homo sapiens), Q8TDV0 | PathHunter beta-arrestin GPR151 cells | activation, % at 11.2 µM | 650,000 compounds, 1% hits | AID 1508602, 2020; in the data active means activation above about 4.9%;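 further: 0% = median of compound wells and 100% = cells with positive control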
# FBW7 act = FBW7 E3 ligase activators, primary screen, biochemical, AlphaScreen, human | F-box/WD repeat-containing protein 7 (Homo sapiens), Q969H0 | AlphaScreen FBW7–phospho-cyclin E peptide binding, activator screen | normalized activity (activation), % at 26.1 µM | 650,000 compounds, 0.13% hits; in the data active means normalized activity above about 1.9%;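 further: purified mutant Fbw7 with reduced substrate affinity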
# TEAD-YAP inh = TEAD-YAP interaction inhibition, primary screen, TEAD-YAP interaction inhibitor project, luminescence, HEK-TIYL cells; 640,000 compounds, 1.4% hits; TEAD-Gal4/YAP UAS-luciferase luminescence; inhibition, % at 9.12 µM; in the data active means inhibition above about 32%;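 further: 0% = median of test compound wells and 100% = reference inhibitor wells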
# MITF primary = MITF inhibitors, primary screen, biochemical, AlphaScreen, human; Microphthalmia-associated transcription factor (Homo sapiens), O75030; AlphaScreen MITF homodimerization, bead proximity signal; inhibition, % at 2.6 µM; 650,000 compounds, 0.91% hits; AID 1259374, 2018; in the data active means inhibition above about 50%;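 further: 0% = vehicle wells with protein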
# Target sequence (O75030 whole entry, looked up): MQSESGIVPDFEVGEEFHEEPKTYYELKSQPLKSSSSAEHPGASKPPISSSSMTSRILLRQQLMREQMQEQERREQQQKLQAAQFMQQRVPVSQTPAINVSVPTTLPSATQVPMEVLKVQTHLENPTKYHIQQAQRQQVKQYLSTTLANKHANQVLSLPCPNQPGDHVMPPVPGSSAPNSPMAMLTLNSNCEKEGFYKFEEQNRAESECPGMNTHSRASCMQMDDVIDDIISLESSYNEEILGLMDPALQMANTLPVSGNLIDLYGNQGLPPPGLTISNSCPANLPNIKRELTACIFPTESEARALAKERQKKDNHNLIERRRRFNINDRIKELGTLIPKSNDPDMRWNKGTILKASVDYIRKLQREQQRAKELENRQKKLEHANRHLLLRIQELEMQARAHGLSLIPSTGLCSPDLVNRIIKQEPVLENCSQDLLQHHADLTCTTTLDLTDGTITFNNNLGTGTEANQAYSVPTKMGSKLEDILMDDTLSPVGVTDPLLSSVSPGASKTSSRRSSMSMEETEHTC
# GPR151 conf act = GPR151 activators, triplicate retest, confirmation, cell-based, PathHunter beta-arrestin, luminescence | 6,700 tested, under 10 active | activation, % at 11.2 µM | GPR151 PathHunter beta-arrestin cells, 90 min; % of EA-reagent control over plate median | shares compounds with GPR151 activ | AID 1508609, 2020;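 active means mean percent activation across replicates above the confirmation screen cutoff of 4.91%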
# GPR119 ag = GPR119 activators in beta-arrestin cells, counter-screen for GPR151 activator project, cell-based, PathHunter beta-arrestin, luminescence, triplicate; shares compounds with GPR151 activ; 90 min; 0 = compound-well median, 100 = enzyme-acceptor control; activation, % at 11.2 µM; 6,700 compounds, 0.3% hits; AID 1508611, 2020;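 active means mean percent activation in the counterscreen above 29.09%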;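 further: counterscreen on off-target GPR119 to flag nonselective hits from the GPR151 activator screen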
# Active calls of the source: *; · = no result given; ! = not confirmed by another sample.
SMILES,GPR151 activ,FBW7 act,TEAD-YAP inh,MITF primary,GPR151 conf act,GPR119 ag
COc1ccc(OC(C)C(=O)Nc2cc(C)ccc2C)cc1 (stereo unspecified),5.0*,0,9,-3,2,1
COc1ccc(OCC(O)CN2CCCCCC2)cc1 (stereo unspecified),0,1,-8,49,·,·
COCCn1c(SCC(=O)Nc2ccc(C)c(C)c2)nnc1C(C)C,8.2*,0,12,7,0,0
Cc1ccc2c(c1)CN(CCNC(=O)CCc1ccc(=O)[nH]n1)CC(C)O2 (stereo unspecified),5.3*,0,-6,-7,0,0
COc1ccc(-c2cc(NCc3cccc(C(F)(F)F)c3)nc(N)n2)cc1,0,0,3,9,·,·
CC1C=CCC2C(=O)N(c3ccc([N+](=O)[O-])cc3)C(=O)C12 (stereo unspecified),2,0,0,5,·,·
O=C(Nc1ccc2c(c1)OCCO2)c1cc(=O)c(OCc2ccccc2)c[nH]1,8.1*,0,4,-1,0,-1
CCc1ccc(-c2cc(C(=O)N3CCN(C/C=C/c4ccccc4)CC3)c3ccccc3n2)cc1,5.3*,0,47*,2,1,11
CC(C)OCCCNC(=O)C(=O)NC(C)c1ccccc1 (stereo unspecified),5.3*,0,9,-4,1,13
NS(=O)(=O)c1ccc(CCNC(=O)c2cc(-c3ccccc3)nc3ccccc23)cc1,6.2*,0,3,-16,1,2
O=C(Nc1nc2c(s1)CCCC2)C1CN(c2nc3ccccc3s2)C1,9.8*,0,-17,3,0,-1
Clc1ccccc1C(c1ccccc1)(c1ccccc1)n1ccnc1,6.9*!,0,0,-14,2,-12
Cc1cccc(C(=O)Nc2nnc(SCC(=O)NC3CCCCC3)s2)c1,-2,1,-6,22,·,·
CCOC(=O)c1ccc(NC(=O)C(=O)N2CCOCC2)cc1,-1,0,-24,-11,·,·
CCOc1ccc(CCNC(=O)Nc2ccccc2[N+](=O)[O-])cc1OCC,1,0,-17,6,·,·
Cc1cc(C)nc(NC(=O)Cc2ccc(F)cc2)n1,13*,0,-6,-1,0,-3
Cc1ccc(NC(=O)c2cc(F)c(F)cc2Cl)cc1S(=O)(=O)N1CCOCC1,5.2*,0,-6,5,0,7
CC(C)C1C2CCC(C2)C1N (stereo unspecified),5.3*!,0,0,10,-1,-11
CCS(=O)(=O)N1CCN(Cc2ccc(OC)cc2)CC1,0,0,6,38,·,·
CC(C)n1c(Nc2ccc3ncccc3c2)nc2c(NCCc3ccc(O)cc3)ncnc21,5.1*,0,-1,0,0,-5
Cc1c(NC(=O)CCSc2ccc(Cl)cc2)c(=O)n(-c2ccccc2)n1C,5.2*,0,4,-1,-1,-12
CCCc1cc(=O)[nH]c(Nc2ccc(C(=O)OC)cc2)n1,1,0,-4,5,·,·
COc1cccc(/C=N/NC(=O)c2cc(O)c(O)c(O)c2)c1O,-2,0,8,46,·,·
CCCCOc1ccc(/C=C/C(=O)N2CCCCC2)cc1,5.6*,0,-38,3,1,-7
Cc1ccc2c(NC(=O)c3ccc(Cl)cc3)noc2n1,7.1*,0,-30,-6,0,-10
SMILES,GPR151 activ,FBW7 act,TEAD-YAP inh,MITF primary,GPR151 conf act,GPR119 ag
COc1ccccc1C(NC(=O)c1nccc2ccccc12)c1nccn1C (stereo unspecified),6.4*,0,-2,7,0,-1
CCCC1=NN2C(=N)/C(=C/c3cc(Cl)c(OCCOc4ccc(C)cc4)c(OC)c3)C(=O)N=C2S1,3,0,-29,2,·,·
Cc1nc(C)n(-c2ccc(Nc3nccc(-c4ccc5ccccc5c4)n3)cc2)n1,0,1,27,17,·,·
CCN(CC)Cc1cccc2cccnc12,0,0,3,15,·,·
Nc1nc(NCCCN2CCCC2=O)cc(Nc2ncccn2)n1,3,0,4,5,·,·
Cc1nn(-c2cccc(Cl)c2)c2c1C(c1ccccc1Cl)C(C#N)=C(N)O2 (stereo unspecified),5.5*,0,2,10,0,3
Cc1ccc(CSc2nc3ccccc3c(=O)n2CC2CCCO2)cc1 (stereo unspecified),-1,0,-8,-8,·,·
O=C1CCCN1CCCNc1nc(Nc2ccc(C(F)(F)F)cc2)nc2c1ncn2-c1ccsc1,0,0,12,5,·,·
O=C1N=C(N2CCCC2)S/C1=C\c1cn[nH]c1-c1ccccc1,7.6*,0,4,0,0,5
COc1ccc(NC(=O)C2C3CCC(C3=C(C)C)C2C(=O)O)cc1 (stereo unspecified),5.5*,0,-5,-5,2,21
Cc1ccc2nc(NC(=S)NC(=O)c3ccco3)sc2c1,0,0,-71,4,·,·
COC(=O)c1nsc(Cl)c1Cl,6.8*,0,8,10,0,-8
O=C(Nc1cccc(Oc2ccc(C(=O)O)c(C(=O)O)c2)c1)c1ccc(-c2ccccc2)cc1,6.9*,0,18,2,0,3
COc1ccc(-c2noc(CN(C(=O)COc3cccc(C)c3C)C(C)C)n2)cc1,1,0,-12,2,·,·
CSc1ccc(CNc2ncc(-c3ccccc3)n2C)cc1,7.7*,0,-3,26,-1,-4
Cc1nc2c(C(=O)NCc3ccccn3)cnn2c(C)c1Cc1cccc(Cl)c1,8.1*,0,1,-12,2,12
Cc1ccc2c(n1)sc1c(=O)[nH]c(C)nc12,0,0,1,-29,·,·
Cc1ccc(S(=O)(=O)Nc2cc(C(=O)N3CCOCC3)ccc2N2CCCCC2)cc1,0,0,2,-4,·,·
O=C(C1CCN(S(=O)(=O)c2cccc(F)c2)CC1)N1CCC(O)CC1,-1,0,-25,-1,·,·
Cc1c(C(=O)NCC2CCCO2)oc2ccc3c(c12)C=CC(C)(C)O3 (stereo unspecified),10*,0,-73,11,-1,-2
